hDAT+cocaine = modulates human dopamine transporter uptake under cocaine; Q01959; LLC-PK1 hDAT cells, [14C]-dopamine uptake with cocaine IC80; actives deviate in either direction; B-score at 10 µM; 110,000 compounds, 1.3% hits; AID 449768;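 active = Z score or B-score, a plate-position-corrected score, falls beyond the plate's 99.7% confidence bounds, in either direction; inactive = both scores lie inside the 99.7% bounds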;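 note: scored against the spread of the other compound wells on the same plate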
PostGolgi ctrl = yeast control strain growth, post-Golgi counter-screen; inhibition, % at 10 µM; efflux-deficient yeast background strain, growth absorbance A615, 16 h; AID 738; 98,000 compounds, 5% hits
PostGolgi yeast = growth inhibition of a yeast mutant, post-Golgi transport screen. 98,000 compounds, 0.9% hits. inhibition, % at 10 µM. post-Golgi transport phenotypic cell assay;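 note: yeast cells grown in 1536-well plates; yeast grown about 18 h at 30C before absorbance read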
Cav3 T inh = human Cav3.2 channel inhibition, primary screen; Cav3.2-expressing cells, Fluo-4 calcium fluorescence FDSS; hits give low values; 100,000 compounds, 4% hits; O95180; AID 449739; B-score at 10 µM;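 active = single-dose well whose peak fluorescence ratio is a statistical outlier from its plate by either plate-standardised score or position-corrected B-score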
D1 mod = allosteric modulators of human D1 dopamine receptor; B-score at 10 µM; AID 641; 58,000 compounds, 5.9% hits; HEK293 D1, CRE-luciferase, dopamine EC30 potentiation; actives deviate in either direction; P21728;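 active = luminescence count or its row- and column-corrected plate score outside the 99.7% band of the plate's sample wells, on either side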
PLAP act = activators of human placental alkaline phosphatase; 96,000 compounds, 1.2% hits; P05187; purified PLAP enzyme, luminescent substrate read-out; hits give high values; activation fold at 20 µM; in the data active = activation fold above about 2
Target sequence (P05187 whole entry, looked up): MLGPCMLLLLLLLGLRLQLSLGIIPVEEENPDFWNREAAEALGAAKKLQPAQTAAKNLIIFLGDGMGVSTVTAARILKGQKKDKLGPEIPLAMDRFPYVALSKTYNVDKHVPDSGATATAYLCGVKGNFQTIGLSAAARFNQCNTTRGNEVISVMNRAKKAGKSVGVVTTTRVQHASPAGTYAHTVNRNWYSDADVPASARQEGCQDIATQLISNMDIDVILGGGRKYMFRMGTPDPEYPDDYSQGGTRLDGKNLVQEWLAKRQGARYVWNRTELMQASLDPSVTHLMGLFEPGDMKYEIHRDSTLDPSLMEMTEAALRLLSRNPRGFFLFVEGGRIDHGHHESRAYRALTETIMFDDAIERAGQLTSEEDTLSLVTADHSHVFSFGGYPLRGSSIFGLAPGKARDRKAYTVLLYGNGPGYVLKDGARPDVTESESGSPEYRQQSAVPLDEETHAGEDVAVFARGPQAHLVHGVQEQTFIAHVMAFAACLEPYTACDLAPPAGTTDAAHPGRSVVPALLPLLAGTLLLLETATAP
Active calls of the source: *; . = not tested or not shown. Hits are enriched below; roughly 12% of the tested compounds scored in any of these assays. Cut-off read from the data, not from the text of the source, unless noted: active = inhibition above about 30%; inactive = the rest.

SMILES | hDAT+cocaine | PostGolgi ctrl | PostGolgi yeast | Cav3 T inh | D1 mod | PLAP act
C#CCOc1ccc(Br)cc1/C=N/O | 1 | 9 | 5 | -1.2 | . | 0.9
Cc1ccc(C)c(N2CCN(C(=O)c3cc4sccc4n3C)CC2)c1 | 0.82 | 36* | -2 | -1.2 | -0.025 | 1.2
Cc1csc2ncc(C(=O)NC(C)c3ccccc3)c(=O)n12 (stereo not drawn) | 1 | 7 | 3 | -0.31 | . | 1.4
CCCc1ccc(-c2cc(C(=O)N/N=C/c3ccc([N+](=O)[O-])o3)c3ccccc3n2)cc1 | . | 32* | 6 | . | . | 1.4
O=C(C1CCC(Cn2c(=S)[nH]c3ccccc3c2=O)CC1)N1CCN(c2ccccc2)CC1 (stereo not drawn) | 1.2 | . | . | -4.7* | -1.7 | .
CCOc1ccccc1-n1c(SCC(=O)N(CC)CC)nnc1-c1ccccn1 | -1.1 | 40* | -1 | 0.67 | -0.45 | 1
O=c1c2c3c(sc2ncn1-n1cccc1)CCCCC3 | 0.31 | . | . | -3 | . | .
Cc1cc(/C=N/NC(=O)Cn2c3ccccc3c(=O)c3ccccc32)c(C)n1-c1ccccc1 | . | 15 | -7 | . | . | 1.2
Brc1ccccc1OCCCn1cnc2ccccc21 | 0.11 | 30* | 0 | -2.9 | . | 1
Cc1nc(Cl)c(C(=O)NC(=O)Nc2cccc(C(F)(F)F)c2)c(C)c1[N+](=O)[O-] | -0.88 | . | . | -0.044 | . | .
C/C(=N\NC(=O)c1cc(C2CC2)nc2ccccc12)c1ccc(C)s1 | 0.029 | 7 | 21 | -0.36 | . | 0.9
C=CCN(CC=C)C(=O)C1CC(=O)N(c2ccc(Br)cc2)C1 (stereo not drawn) | 0.46 | -14 | -5 | 0.43 | 0.68 | 1.7
CCOP(=O)(OCC)c1nc(/C=C/c2ccccc2)oc1NCc1ccccc1 | 2.2 | 4 | -10 | . | . | 1.1
Cc1cc(O)c(/C=N/Nc2ccc(Cl)cc2)c(=O)o1 | -0.52 | 8 | 66* | -0.59 | . | 0.9
Cc1cc(NC(=O)c2cnn3c(C(F)F)cc(-c4ccccc4)nc23)no1 | -0.93 | -6 | -1 | -1 | 1.9 | 0.9
Cc1cc2cc(CNC(=O)Cc3cccs3)ccc2n1C | 0.51 | . | . | -4.2* | -0.18 | .
N#CC1=C(N)C(C#N)(C#N)C2(C(=O)Nc3ccccc32)C2CCCC=C12 (stereo not drawn) | 0.67 | -2 | -3 | -1.3 | -6.2* | 1.6
CCc1nc(Nc2ccncc2)c2oc3ccccc3c2n1 | 0.06 | 2 | 6 | -0.32 | -0.00093 | 0.8
COc1ccc(S(=O)(=O)n2nc(OC(=O)c3cccs3)cc2NC(=O)c2cccs2)cc1 | -0.0038 | . | . | -0.051 | . | .
CCOc1ccc(NC(=O)N2CCC(c3ccc(C)cc3)C2)cc1 (stereo not drawn) | 0.12 | 36* | -24 | -0.35 | . | 0.9
O=C(CN1C(=O)NC2(CCCc3ccccc32)C1=O)N1CCN(C(=O)c2ccco2)CC1 (stereo not drawn) | 0.00084 | -6 | -2 | -0.17 | 0.037 | 1
Cc1nnc2n(Cc3ccccc3)c(=O)c3c4c(sc3n12)COC(C(C)C)C4 (stereo not drawn) | 0.93 | 71* | 3 | -0.36 | 0.79 | 1.2
O=C(Cc1c(F)cccc1Cl)c1ccc(O)cc1O | 0.46 | 11 | 4 | -0.5 | 0.36 | 1.1
O=S(=O)(NCCSc1ccc(Cl)cc1)c1ccc(F)cc1 | -0.13 | 19 | -1 | -7.7* | . | 1.1
Cc1ccc(NC(=O)NC2=N/C(=C(/C#N)C(=O)N3CCCC3)c3ccccc32)cc1 | 0.2 | . | . | -2.2 | -3.8* | 1.1
SMILES | hDAT+cocaine | PostGolgi ctrl | PostGolgi yeast | Cav3 T inh | D1 mod | PLAP act
O=C(Nc1ccc2oc(-c3ccccc3)nc2c1)c1ccncc1 | -0.0016 | 5 | 0 | -0.48 | -0.35 | 1.2
CC(=O)C(N=Nc1ccccc1)(Sc1nnc(-c2ccccc2)n1-c1ccccc1)C(C)=O | 0.043 | 47* | -8 | -4.4* | . | 1.2
CCCCN(CCCC)c1nc2ccccc2nc1C(C#N)C(=O)NCCCOC (stereo not drawn) | 0.2 | 3 | -9 | -8.1* | 1.2 | 1.1
COc1cccc(NS(=O)(=O)c2c(C)n(C)c(=O)n(C)c2=O)c1 | 0.76 | 0 | 7 | -0.04 | . | 1.1
Cc1ccc2nc(N/N=C/c3ccccc3C#N)nc(-c3ccccc3)c2c1 | 3.1* | 21 | 4 | -0.57 | . | 1.1
O=C(COC(=O)c1ccccc1Nc1ccccc1)NCc1ccco1 | -0.17 | 32* | -5 | -3.1 | -0.33 | 0.8
Cn1c(=O)n(Cc2ccc(F)cc2)c(=O)c2c1nc1n2CCCN1Cc1ccccc1 | 0.59 | 45* | 2 | -4.5 | -0.24 | 1.6
CCOC(=O)c1c(C=O)c(C)n(Cc2ccc(Cl)cc2)c1C | 0.3 | 42* | 3 | -2.3 | . | 0.8
O=C(Oc1ccc([N+](=O)[O-])cc1)c1cc(-c2ccccc2)nc2ccccc12 | -0.22 | 42* | 13 | -1.6 | . | 1

Compound activity deposited in PubChem BioAssay by several laboratories.
